8 compounds from PubChem BioAssay (NCI) can be followed below.

Some test systems named below: HCT-15 colon; HT29 colon; SNB-75 CNS; SNB-19 CNS; PC-3 prostate; SK-MEL-5 melanoma; UACC-62 melanoma; LOX IMVI melanoma; SK-MEL-28 melanoma; SK-MEL-2 melanoma; EKVX NSCLC; SN12C renal; UO-31 renal; TK-10 renal; ACHN renal; CAKI-1 renal; A498 renal; CCRF-CEM leukemia; MOLT-4 leukemia.
Assay in all cases: NCI-60 one-dose screen, 48 h (100 = growth as untreated, 0 = no growth, -100 = all killed)
Holding throughout (conditions): 10 µM

About 83,000 compounds went through this panel and 20% of them were active in at least one assay; those are over-represented in the sample as a whole.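 48-hour exposure, single concentration, 96-well plates; percent growth endpoint where 0 means no net growth. Active: below 10.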 Values without a mark were called inactive. The source made the active and inactive calls.

In the case of `O=C(c1ccc(O)cc1)C1[C@H](c2ccc(Br)cc2)[C@@H](c2ccccc2)NC12C(=O)Nc1ccc(Br)cc12` (stereo partly drawn), the growth was -47.3% (active) in the experiment with HCT-15 colon; -31.5% (active) in the experiment on HT29 colon; 45.8% in the experiment with SNB-75 CNS; 11.8% with SNB-19 CNS; 21.4% in the experiment on PC-3 prostate; -76.7% (active) with SK-MEL-5 melanoma. In addition, the growth is -35.7% (active) in the experiment with UACC-62 melanoma; -100% (active) in the experiment with LOX IMVI melanoma; 26.2% with SK-MEL-28 melanoma; -21.1% (active) with SK-MEL-2 melanoma; 6.1% (active) in the experiment with EKVX NSCLC; -83.5% (active) in the experiment on SN12C renal. In addition, the growth in the experiment on UO-31 renal is -27.3% (active); with TK-10 renal, -5.38% (active); in the experiment with ACHN renal, 2.27% (active); in the experiment on CAKI-1 renal, 3.36% (active); in the experiment with A498 renal, 10.9%; in the experiment with CCRF-CEM leukemia it was 19.7%. Also, in the experiment with MOLT-4 leukemia, the growth is 12.4%.

As for `O=c1oc2ccccc2cc1-c1csc(N=Nc2c(O)[nH]c3ccc(Br)cc23)n1`, the growth was 97% in the experiment on HCT-15 colon; 109% in the experiment on HT29 colon; 96.1% with SNB-75 CNS; 29% in the experiment on SNB-19 CNS; 89.1% in the experiment with PC-3 prostate; 98.1% in the experiment with SK-MEL-5 melanoma. Moreover, the growth was 78.1% in the experiment with UACC-62 melanoma; 62.8% in the experiment on LOX IMVI melanoma; 105% with SK-MEL-28 melanoma; 60.3% in the experiment with SK-MEL-2 melanoma; 73.7% with EKVX NSCLC; 85.3% in the experiment with SN12C renal. The growth with UO-31 renal is 82.7%; in the experiment with TK-10 renal it was 86.8%; in the experiment on ACHN renal, 48.8%; with CAKI-1 renal it was 84.5%; with A498 renal, 54.1%; in the experiment on CCRF-CEM leukemia it was 99.8%. Besides, in the experiment with MOLT-4 leukemia, the growth was 103%.

For `CC(=O)Nc1ccc(-c2cn(-c3cccc(C(=O)Nc4ccc(Cl)c(C(F)(F)F)c4)c3)nn2)cn1`, the growth in the experiment on HCT-15 colon was -57.8% (active); in the experiment on HT29 colon, -50.3% (active); with SNB-75 CNS, 88%; in the experiment on SNB-19 CNS, -35.3% (active); in the experiment on PC-3 prostate, 1.58% (active); in the experiment on SK-MEL-5 melanoma, 38.5%. Further, the growth with UACC-62 melanoma is -62.4% (active); in the experiment with LOX IMVI melanoma, -90.8% (active); in the experiment with SK-MEL-28 melanoma it was -80.6% (active); in the experiment with SK-MEL-2 melanoma, -38.3% (active); with EKVX NSCLC, -30.2% (active); in the experiment on SN12C renal it was -48.4% (active). Further, the growth with UO-31 renal was -56% (active); in the experiment on TK-10 renal it was -18% (active); in the experiment on ACHN renal it was -52.5% (active); with CAKI-1 renal, -27.8% (active); in the experiment with A498 renal, -63.1% (active); in the experiment with CCRF-CEM leukemia, 30%. Besides, the growth in the experiment with MOLT-4 leukemia was 7.02% (active).

On to `CC(=O)c1ccc(Nc2nc(SC(C)C)nc(-c3ccccc3)c2C#N)cc1`, for which the growth in the experiment with HCT-15 colon is 48.7%; in the experiment on HT29 colon, 48.1%; with SNB-75 CNS, 42.3%; with SNB-19 CNS it was -20% (active); in the experiment on PC-3 prostate, 71.9%; with SK-MEL-5 melanoma it was 38.1%. Further, the growth with UACC-62 melanoma was 77.9%; in the experiment with LOX IMVI melanoma it was 0.768% (active); in the experiment on SK-MEL-28 melanoma, 31.3%; with SK-MEL-2 melanoma, 111%; with EKVX NSCLC it was 39.7%; in the experiment on SN12C renal, 10.9%. Also, the growth is -53.6% (active) with UO-31 renal; 6.61% (active) with TK-10 renal; -56.9% (active) in the experiment on ACHN renal; 8.35% (active) in the experiment with CAKI-1 renal; 94.7% in the experiment with A498 renal; 97.5% in the experiment on CCRF-CEM leukemia. Moreover, the growth in the experiment with MOLT-4 leukemia was 82.9%.

Take `CC[C@@]1(O)C(=O)OCc2c1cc1n(c2=O)Cc2c-1nc1cc(F)c(C)c3c1c2[C@@H](N)CC3`: the growth was 5.44% (active) with HCT-15 colon; -11.1% (active) with HT29 colon; -26.1% (active) in the experiment with SNB-75 CNS; 1.87% (active) in the experiment with SNB-19 CNS; 22.5% with PC-3 prostate; -78.4% (active) in the experiment on SK-MEL-5 melanoma. Further, the growth is -78.1% (active) in the experiment on UACC-62 melanoma; -74.2% (active) in the experiment on LOX IMVI melanoma; -15.7% (active) in the experiment on SK-MEL-28 melanoma; -29.2% (active) with SK-MEL-2 melanoma; 15.4% in the experiment on EKVX NSCLC; 1.83% (active) with SN12C renal. Also, the growth with UO-31 renal is -82.4% (active); with TK-10 renal it was 6.02% (active); in the experiment with ACHN renal, -57.8% (active); with CAKI-1 renal, -22.9% (active); in the experiment with A498 renal, -89.6% (active); in the experiment on CCRF-CEM leukemia, 13.4%.

Consider `CC1=C(C(=O)OC(C)C)C(c2ccc(O)cc2)NC(=S)N1` (stereo not drawn), for which the growth with HCT-15 colon is 102%; with HT29 colon, 108%; with SNB-75 CNS, 217%; with SNB-19 CNS it was 101%; in the experiment with PC-3 prostate, 94.7%; in the experiment with SK-MEL-5 melanoma, 106%. Besides, the growth is 94.4% in the experiment with LOX IMVI melanoma; 109% with SK-MEL-28 melanoma; 99.2% in the experiment on SK-MEL-2 melanoma; 92.5% in the experiment with EKVX NSCLC; 105% in the experiment on SN12C renal; 96.2% in the experiment with UO-31 renal. For the same compound, the growth in the experiment on TK-10 renal is 95.5%; in the experiment with ACHN renal, 109%; in the experiment with CAKI-1 renal it was 98%; with A498 renal it was 138%; in the experiment on CCRF-CEM leukemia it was 101%; with MOLT-4 leukemia, 94.8%.

For the compound `CC(=O)c1ccc(NC(=O)NCn2c(=O)[nH]c3ccccc3c2=O)cc1`, the growth with HCT-15 colon was 101%; in the experiment on HT29 colon it was 105%; in the experiment on SNB-75 CNS, 99.9%; in the experiment with SNB-19 CNS, 90.4%; with PC-3 prostate, 86.9%; in the experiment on SK-MEL-5 melanoma, 96.8%. For the same compound, the growth in the experiment on UACC-62 melanoma is 81.1%; with LOX IMVI melanoma, 92.8%; in the experiment on SK-MEL-28 melanoma it was 103%; with SK-MEL-2 melanoma, 106%; with EKVX NSCLC, 92.5%; in the experiment on SN12C renal it was 94.2%. The growth with UO-31 renal was 73.7%; in the experiment with TK-10 renal, 105%; in the experiment with ACHN renal it was 99.2%; with CAKI-1 renal it was 91.2%; with A498 renal, 98.1%; in the experiment with CCRF-CEM leukemia, 91.6%.

As to `CCOC(=O)C1=C(N)N(c2ccc(Cl)cc2)C2=C(C(=O)CC(C)(C)C2)C1c1ccc(N2CCOCC2)cc1` (stereo not drawn), the growth was 92.5% with HCT-15 colon; 104% with HT29 colon; 109% in the experiment with SNB-75 CNS; 91.2% in the experiment with SNB-19 CNS; 92% with PC-3 prostate; 80.3% in the experiment on SK-MEL-5 melanoma. Also, the growth is 82.8% in the experiment on UACC-62 melanoma; 115% with LOX IMVI melanoma; 105% in the experiment on SK-MEL-28 melanoma; 96.2% with SK-MEL-2 melanoma; 74.6% with EKVX NSCLC; 97.7% with SN12C renal. Besides, the growth is 85.3% in the experiment with UO-31 renal; 98% in the experiment on TK-10 renal; 112% in the experiment on ACHN renal; 86.7% with CAKI-1 renal; 119% in the experiment with A498 renal; 100% in the experiment on CCRF-CEM leukemia.
